Activity calls are given as the source filed them.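 The calls were made as follows: active = inhibition of at least 50% at 1 µM; inactive = inhibition below 50% at 1 µM.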
Target: sn-1-specific diacylglycerol lipase ABHD11 (Mus musculus) (UniProt Q8K4F5)
Experiment: mouse ABHD11 activity inhibitors in proteome – biochemical, competitive gel ABPP, set 2, selectivity assay for DAGLb inhibitor project, late-stage follow-up (AID 602312)

sn-1-specific diacylglycerol lipase ABHD11 (Mus musculus), sequence (Q8K4F5 whole entry, looked up): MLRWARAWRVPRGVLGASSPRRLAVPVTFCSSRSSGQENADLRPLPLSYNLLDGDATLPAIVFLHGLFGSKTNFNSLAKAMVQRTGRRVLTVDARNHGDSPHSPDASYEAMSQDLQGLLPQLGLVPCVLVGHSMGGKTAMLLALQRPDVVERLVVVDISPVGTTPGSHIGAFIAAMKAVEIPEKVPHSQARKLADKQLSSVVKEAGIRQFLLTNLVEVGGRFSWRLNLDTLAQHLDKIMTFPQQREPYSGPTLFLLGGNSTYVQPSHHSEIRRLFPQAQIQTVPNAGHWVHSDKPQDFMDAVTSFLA

With `COc1ccc(-c2ccc(-c3cn(C(=O)N4CCCCC4c4ccccc4)nn3)cc2)cc1` (stereo unspecified) the outcome was “inactive”.
